This test relates to RIVA. The test can be described thus: growth inhibition by drug plus 177Lu-lilotomab satetraxetan (1 - RLU/untreated control) (fraction); higher = stronger inhibition. The note with it: 177Lu-lilotomab satetraxetan 0.5 ug/ml. The procedure: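 RIVA (RI-1) ABC-DLBCL cells were pretreated or not for 18 h with 0.5 ug/ml 177Lu-lilotomab satetraxetan (600 MBq/mg), washed and seeded (3000 cells/well) on 384-well plates pre-printed with the Selleck Cambridge Cancer Compound library. Viability was read by RealTime-Glo luminescence on days 3-6 after seeding. Effect = 1 - RLU/mean RLU of the 48 untreated no-drug control wells per plate; Bliss score = (M-E)/(1-Fa).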

For the compound `O=C(Oc1ccc([N+](=O)[O-])cc1)N1CCC(C(O)(c2ccc3c(c2)OCO3)c2ccc3c(c2)OCO3)CC1`, the “growth inhibition by drug plus 177Lu-lilotomab satetraxetan” value (“growth inhibition” below) is, setting by setting: (10 nM, time (day): 3) 0.375; (10 nM, time (day): 4) 0.498; (10 nM, time (day): 5) 0.518; (10 nM, time (day): 6) 0.517; (100 nM, time (day): 3) 0.429; (100 nM, time (day): 4) 0.517. Besides, the “growth inhibition” value by setting is: (100 nM, time (day): 5) 0.523; (100 nM, time (day): 6) 0.501.
As to `O=C(O)c1nn(Cc2ccc(Cl)cc2Cl)c2ccccc12` [Lonidamine], the “growth inhibition” value was 0.616 (10 nM, time (day): 3); 0.624 (10 nM, time (day): 4); 0.644 (10 nM, time (day): 5); 0.656 (10 nM, time (day): 6); 0.309 (100 nM, time (day): 3); 0.446 (100 nM, time (day): 4). For the same compound, the “growth inhibition” value by setting is: (100 nM, time (day): 5) 0.459; (100 nM, time (day): 6) 0.45.
Regarding `C[C@]12CCC(=O)C(O)=C1CC[C@@H]1[C@@H]2CC[C@]2(C)C(=O)CC[C@@H]12` [Formestane], the “growth inhibition” value is 0.476 (10 nM, time (day): 3); 0.532 (10 nM, time (day): 4); 0.553 (10 nM, time (day): 5); 0.549 (10 nM, time (day): 6); 0.447 (100 nM, time (day): 3); 0.508 (100 nM, time (day): 4). For the same compound, the “growth inhibition” value turned out to be 0.53 (100 nM, time (day): 5) and 0.533 (100 nM, time (day): 6).
`Cc1cc2c(C(C)C)c(O)c(O)c(C=O)c2c(O)c1-c1c(C)cc2c(C(C)C)c(O)c(O)c(C=O)c2c1O` [Gossypol]: the “growth inhibition” value by setting is: (10 nM, time (day): 3) 0.354; (10 nM, time (day): 4) 0.475; (10 nM, time (day): 5) 0.501; (10 nM, time (day): 6) 0.51; (100 nM, time (day): 3) 0.233; (100 nM, time (day): 4) 0.353. The “growth inhibition” value (100 nM, time (day): 5) is 0.38 and the “growth inhibition” value (100 nM, time (day): 6) is 0.364.
On to `CC[C@@H](C(=O)[C@@H](C)[C@@H](O)[C@H](C)[C@@H]1O[C@@H]([C@@H](CC)C(=O)O)CC[C@@H]1C)[C@H]1O[C@]2(C=C[C@@H](O)[C@]3(CC[C@@](C)([C@H]4CC[C@](O)(CC)[C@H](C)O4)O3)O2)[C@H](C)C[C@@H]1C` [Salinomycin (Procoxacin)], for which the “growth inhibition” value reads like this: (10 nM, time (day): 3) 0.491; (10 nM, time (day): 4) 0.572; (10 nM, time (day): 5) 0.591; (10 nM, time (day): 6) 0.6; (100 nM, time (day): 3) 0.481; (100 nM, time (day): 4) 0.518. For the same compound, the “growth inhibition” value reads like this: (100 nM, time (day): 5) 0.517; (100 nM, time (day): 6) 0.502.

The values above are taken from the supplement of paper PMC6897291.
